The whole screen tested about 1,500 compounds, of which about 460 (31%) were called active.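 Rule for the calls: active = viability at or below 80% at any tested concentration, marking the compound as toxic; inactive = the rest.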 A selection follows. Entries with a potency or affinity are not part of this list.

The values that follow come from PubChem BioAssay AID1117359 (Southern Research Institute, 2015).

This test in a line: viability loss in THP-1 monocytes – THP-1 cells, cytotoxicity control for Vif-APOBEC3G degradation inhibitor project, dose response (AID 1117359). The following applies: THP-1 viability, CellTiter-Glo luminescence, 72 h; series mostly up to 40 µM. On the technique in general: In ATP-based viability assays light output follows the ATP content of the culture.
Regarding `CC(C)Cc1cc(C(=O)Nc2cccc(O)c2)no1`, the result was inactive.
The value for `COc1ccc(S(=O)(=O)N2CCOC2CNC(=O)C(=O)NCc2ccccn2)cc1` (stereo unspecified) was “inactive”; that for `Cc1csc(=O)n1CC(=O)OCC(=O)c1ccc(Br)cc1` was “inactive”; that for `O=C(O)/C=C/C(=O)NNc1ncnc2ccccc12` was “inactive”.
The value for `C=CCn1c(SCC(=O)c2c(N)n(C)c(=O)n(C)c2=O)nnc1-c1ccccc1F` was “inactive”; that for `COc1ccc(CNc2nc3ccccc3n2C)c(O)c1` was “inactive”.
With `COc1ccc2c(=O)c3c(=O)n(-c4ccc(C)cc4)c(-c4ccccc4)nc3oc2c1` the entry was “inactive”; with `O=[N+]([O-])c1ccc(N/N=C/c2ccc(O)c(O)c2O)c(S(=O)(=O)N2CCOCC2)c1`, “inactive”; with `Cc1nnc(SCC(=O)N2CCN(c3ccccc3)CC2)n1C1CC1`, “inactive”.
In the case of `CCOC(CCNC(=O)c1cn(C)c(=O)c2c1c1ccccc1n2C)OCC`, the molecule was called inactive.
Consider `Oc1ccc(/C=C/c2cnccn2)cc1`, for which the molecule was classed as inactive.
With `O=CN/C=C/c1cc(O)ccc1O` the entry was “inactive”.
With `CC1CN(C(=O)COC(=O)Cc2ccc(Cl)cc2)CC(C)O1` (stereo unspecified) the entry was “inactive”.
The value for `CCN(CC(=O)Nc1c(F)cccc1F)C(=O)CSC(=S)N1CCCC1` was “inactive”.
With `O=c1[nH]c2ccccc2c(O)c1-[n+]1ccccc1`, the result was inactive.
With `CCc1ccc2c(CN3CCC(C(=O)OC)CC3)cc(=O)oc2c1` the entry was “inactive”.
The value for `Cc1ccc(CNC(=O)COc2ccc3c(c2)CCC3)cc1` was “inactive”.
With `CCn1c(SCC(=O)OC)nc2sc3c(c2c1=O)CCC3` the entry was “inactive”; with `Cc1cc(SCC(=O)NCCCN2CCCC2=O)nc2ccccc12`, “inactive”.
Take `Cc1cc2c(c(=O)o1)C(c1ccc([N+](=O)[O-])o1)C(C#N)=C(N)O2` (stereo unspecified): the molecule was classed as inactive.
With `CC1CN(S(=O)(=O)c2cc(C(=O)NCc3ccncc3)ccc2Cl)CC(C)O1` (stereo unspecified) the entry was “inactive”; with `CCN(CC(=O)Nc1ccc(NC(C)=O)cc1)C(=O)C1CCCC1`, “inactive”.
With `CN(C)c1ccc(NC(=O)Nc2cccc(Cl)c2)cc1` the entry was “inactive”; with `COC(=O)C1CCN(c2ccc([N+](=O)[O-])cc2)CC1`, “inactive”.
On to `C=CCc1c(C)nc2c(C(=O)O)cnn2c1C`, for which the call was inactive.
With `CC1(C)CCC(=O)c2ccccc21` the entry was “inactive”; with `O=S(=O)(O)c1cc(O)c2cc(Nc3ccccc3)ccc2c1`, “inactive”.
The value for `Cn1cc(/C=C/C(=O)N2CCCC(C(=O)c3cccc(C(F)(F)F)c3)C2)cn1` (stereo unspecified) was “inactive”; that for `CC1(C)C2CCC1(C)C(OC(=O)C[n+]1ccccc1)C2` (stereo unspecified) was “inactive”; that for `CN1CCN(S(=O)(=O)Cc2ccc(Cl)cc2)CC1` was “inactive”.
The value for `CN1CCN(C2=C(Cl)C(=O)C(c3cnc(N4CCCCC4)s3)=C(Cl)C2=O)CC1` was “inactive”; that for `CN(C)c1ncc(C2=C(Cl)C(=O)C(N3CCCC3)=C(Cl)C2=O)s1` was “inactive”.
`O=C1C(Cl)=C(N2CCCCC2)C(=O)C(Cl)=C1c1cnc(N2CCCCC2)s1`: the molecule was classed as inactive.
As to `CCn1c(CNC(=O)Cc2ccc(OC)cc2)nnc1SCC(=O)Nc1ccc(C(=O)O)cc1`, the molecule was called inactive.
With `Cc1cc(O)c(Oc2cc(C)cc(O)c2O)c(O)c1` the entry was “inactive”; with `Cc1nc(NCc2ccccc2)c2cc[nH]c2n1`, “inactive”; with `COc1ccc2c(c1)n([O-])c1c([n+]2=O)CCC1`, “inactive”.
The value for `CC(C)C(NC(N)=O)C(=O)NC1CCCCC1` (stereo unspecified) was “inactive”.
With `CN(CC(=O)Nc1cccc(F)c1)C(=O)c1cc(-c2ccco2)nc2ccccc12` the entry was “inactive”; with `CCc1ccccc1NNC(=O)CCc1ccccc1`, “inactive”.
For `Cn1cnnc1SCC(=O)Nc1ncc([N+](=O)[O-])s1`, the molecule was classed as inactive.
With `C=C(C)C(=O)Nc1cccc(C2=NOC3(C2)C[C@@H](C(N)=O)N(C(=O)CCCCC)C3)c1` (stereo partly specified) the entry was “inactive”; with `CCOC(=O)C1=C(COC(=O)/C=C/c2ccco2)NC(=O)NC1C` (stereo unspecified), “inactive”; with `Cc1ccc(NC(=O)CN2C(=O)N/C(=C/c3ccco3)C2=O)cc1`, “inactive”.
As to `C=CC1=C(C(=O)O)N2C(=O)C(NC(=O)Cc3ccccc3)C2SC1` (stereo unspecified), the call was inactive.
With `Cc1cc(C(=O)NCCCN2CCCC2=O)no1` the entry was “inactive”; with `CCOC(=O)C1=C(c2ccccc2)NC(=O)NC1c1cc(Cl)c(O)c(OC)c1` (stereo unspecified), “inactive”.
With `Cc1nc(-c2noc(-c3ccccc3Cl)n2)c(C(F)(F)F)o1` the entry was “inactive”; with `COc1cccc(CC(=O)N2CCCC(CO)(Cc3ccc(F)cc3F)C2)c1` (stereo unspecified), “inactive”.
As to `COc1ccc(/C=N/NC(=O)CN2CCN(Cc3ccccc3)CC2)cc1Br`, the result was inactive.
In the case of `O=C(COc1ccc([N+](=O)[O-])cc1)NC(C(=O)O)C(O)c1cccc([N+](=O)[O-])c1` (stereo unspecified), the molecule was called inactive.
With `COc1cc(NC(=O)CSCC(=O)N(C)C2CCCCC2)cc(OC)c1` the entry was “inactive”.
The value for `O=C(O)COc1ccc2c(c1)O/C(=C\c1ccco1)C2=O` was “inactive”; that for `CC(C)(C)OC(=O)N1CCN(c2ccc([N+](=O)[O-])cc2)CC1` was “inactive”; that for `O=C(NC(=O)N1CCN(c2ccc([N+](=O)[O-])cn2)CC1)c1c(Cl)cccc1Cl` was “inactive”.
In the case of `CCc1ccccc1NC(=S)N(Cc1ccc(OC)cc1)CC1CCC(C(=O)O)CC1` (stereo unspecified), the molecule was called inactive.
The value for `O=C(Cn1c(NCCO)nc2ccccc21)NCC(F)(F)F` was “inactive”; that for `COc1cc(C(=O)NNC(=S)NCc2ccco2)cc(OC)c1OC` was “inactive”; that for `Cc1ccc(C(CC(=O)NCc2ccco2)c2ccccc2)c(O)c1` (stereo unspecified) was “inactive”.
`Cc1ccc(C(=O)N/C(=C/c2cccnc2)C(=O)NCc2ccco2)cc1`: the outcome was inactive.
With `O=C(O)CSc1c2c(nc3cc(C(=O)Nc4cccc(C(F)(F)F)c4)ccc13)CCC2` the entry was “inactive”; with `COc1cc(/C=C2/C(=O)c3cccc([N+](=O)[O-])c3C2=O)c(Br)cc1O`, “inactive”.
The value for `CCN(CC)c1ccc(NC(=O)CCS(=O)(=O)c2ccc(Br)cc2)c(C)c1` was “inactive”; that for `CCOC(=O)C(C)N1C(=O)S/C(=C\c2ccc(-c3ccccc3C(=O)O)o2)C1=O` (stereo unspecified) was “inactive”; that for `CNC[C@H](O)c1ccc(O)c(O)c1` was “inactive”.
Regarding `CCN(CC)Cc1cc(O)c(CN(CC)CC)cc1O`, the molecule was called inactive.
As for `COc1cccc(NC(=O)CSc2nnc(-c3ccco3)c(-c3ccco3)n2)c1`, the outcome was inactive.
The value for `CCOC(=O)CNc1nc2ccccc2n2c(C)nnc12` was “inactive”; that for `COc1cc(NCCCNC(C)C)c2nccc(C)c2c1` was “inactive”; that for `COc1cc(CC(=O)NCC(C)(C)N2CCOCC2)cc(OC)c1OC` was “inactive”.
Take `C[C@H](NC(=O)c1ccco1)C(=O)Nc1cccc([N+](=O)[O-])c1`: the result was inactive.
